This is a sample that favours compounds with a hit; in the whole collection about 8.3% have one here.
SW480 rerep: induces DNA re-replication in SW480 colon adenocarcinoma cells | Potency, µM (series often up to 46.1 µM), without a hit: at the top dose re-replication activation, most hits filed as activators | SW480 DNA re-replication, Hoechst DNA content imaging, 48 h | 340,000 tested, 1.8% active; also: potency is read from the fitted curve at half-maximal effect; % of control where 0% means no effect; nearly all actives have a fitted effect of over 55% in size
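Per well, 250 cells were exposed to pinned compound for 48 hr. Nuclear DNA was visualised with Hoechst (40 min, 37 C) and total object intensity recorded by fluorescence scanning.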
Chronic BCR inh: blocks chronic active B-cell receptor signaling. ABC-DLBCL IkBa-CBG/CBR reporter, luminescence ratio, 4 h. Potency, µM (top dose mostly 46.1 µM), without a hit: at the highest dose activity change, negative = inhibition, hits mostly inhibitors. 340,000 tested, 0.05% active; active = well fitted inhibition curve with a large enough effect in the signal ratio, with a control signal flat, not every such curve was filed as active; inconclusive = small, poorly fitted or top-dose-only effect, or effect the other way, or a change in a side signal; the % refers to the signal ratio;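 also: potency is read from the fitted curve at half-maximal effect; plate controls were basal doxycycline-induced cells for no effect and cells given 10 µM MG132 for full effect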
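Compounds up to 46 uM were incubated four hours with TMD8 cells whose green CBG68 luciferase is fused to IkappaBalpha; red CBR luminescence normalised the signal, and concentration-effect curves were fitted to fusion, red and ratio data.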
Giardia killer: kills Giardia lamblia | Giardia lamblia trophozoite viability | activity change, % at 7.66 µM, hits read low | 340,000 tested, 0.15% active; in the data active = activity change below about -80%; inconclusive = between about -30% and that limit;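 also: parasites exposed to compound for two days anaerobically before the ATP read; % is scaled to controls: 0 for no effect and ±100 for the full control effect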
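Each well holds 100 Giardia trophozoites and compound. After two days (48 hrs) at 37 deg C in anaerobic conditions, ATP is quantified by luminescence.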
Gal4-VP16 FLuc: Gal4-VP16 reporter inhibition counter-screen; Drosophila S2 Gal4-VP16 UAS-luciferase, luminescence, 20 h; Potency, µM (titrated, usually from 53.6 µM), for the others: at the top dose activity, negative = inhibition, hits mostly inhibitors; AID 2546; 310,000 tested, 3.5% active;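 also: Gal4-VP16 expression switched on by copper sulfate through the metallothionein promoter; potency is read from the fitted curve at half-maximal effect; % is scaled to controls: 0 for no effect and ±100 for the full control effect; nearly all actives have a fitted effect of over 50% in size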
RORgamma inh: blocks mouse ROR gamma transcriptional activity; P51450; Drosophila S2 Gal4-RORgamma UAS-luciferase reporter, 20 h; Potency, µM (titrated, usually from 53.6 µM), inactives show top-dose activity change, negative = inhibition, usual class: inhibitors; 310,000 tested, 5.4% active; AID 2551; also: potency is read from the fitted curve at half-maximal effect; % is scaled to controls: 0 for no effect and ±100 for the full control effect; nearly all actives have a fitted effect of over 60% in size
Target sequence (P51450 whole entry, looked up, the tested form may be a part): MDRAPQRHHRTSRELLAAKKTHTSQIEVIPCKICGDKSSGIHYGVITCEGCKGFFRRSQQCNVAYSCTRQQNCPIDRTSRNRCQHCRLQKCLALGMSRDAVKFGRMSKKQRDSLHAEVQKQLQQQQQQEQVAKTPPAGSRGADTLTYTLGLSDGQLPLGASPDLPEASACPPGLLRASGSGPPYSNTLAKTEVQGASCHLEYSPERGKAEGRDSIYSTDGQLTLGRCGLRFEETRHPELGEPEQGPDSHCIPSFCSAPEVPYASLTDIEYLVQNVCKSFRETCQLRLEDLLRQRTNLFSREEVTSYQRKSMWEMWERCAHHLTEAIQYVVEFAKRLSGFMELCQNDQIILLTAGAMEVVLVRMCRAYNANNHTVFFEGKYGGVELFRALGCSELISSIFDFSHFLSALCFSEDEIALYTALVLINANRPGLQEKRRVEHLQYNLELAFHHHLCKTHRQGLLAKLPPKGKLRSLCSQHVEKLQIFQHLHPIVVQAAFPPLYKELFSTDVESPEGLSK
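Stably transfected Drosophila Schneider cells are the test system, with ROR gamma fused to Gal4 and luciferase under UAS control; luminescence is read after 20 hr of 700 uM copper sulfate induction at ambient temperature.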
MCF10A rereplic: inducers of DNA re-replication in MCF 10A breast cells; MCF 10A DNA re-replication, Hoechst nuclear intensity, 48 h; Potency, µM (titrated, usually from 46.1 µM), without a hit: top-dose activity, positive = re-replication, hits mostly activators; 350,000 tested, 2.9% active; also: potency is read from the fitted curve at half-maximal effect; % of control where 0% means no effect; nearly all actives have a fitted effect of over 50% in size
* = called active by the depositor; ? = inconclusive; . = no result shown; ! = not confirmed by another sample; [ ] = another dose, or the depositor's remark. Unless noted, calls follow the shape of the dose curve; as a rule, active = well fitted curve in the direction sought with a large enough effect; inconclusive = small, poorly fitted or top-dose-only effect, or another doubt; inactive = no such curve, though single readings can be large; an effect the other way counts as inactive or inconclusive.

SMILES	SW480 rerep	Chronic BCR inh	Giardia killer	Gal4-VP16 FLuc	RORgamma inh	MCF10A rereplic
CC(C(=O)Nc1ccccn1)N1C(=O)c2ccccc2S1(=O)=O (stereo not drawn)	-9%	-1%	-12	.	.	-3%
CC(=O)N(C)Cc1ccc(C(=O)CSc2nnc(C3CC3)n2C2CC2)cc1	-8%	3%	-19	.	.	-1%
Cc1ccc(S(=O)(=O)N2CCCCC2)cc1NC(=O)c1cc(F)c(F)c(F)c1F	?	?	14	.	.	?
Cc1[nH]nc(-c2ccc(OCc3cnn(-c4ccccc4)c3)cc2O)c1Oc1ccc(F)cc1	12%	14%	5	10µM*	7.1µM*	?
COc1ccc(-c2csc3nc(-c4cccnc4)nc(Cl)c23)cc1OC	?	?	-8	-8%	-21%	18µM*
CCC1CCCCN1C(=S)NC(=O)c1ccc(F)c(S(=O)(=O)N2CCOCC2)c1 (stereo not drawn)	3%	-1%	6	1.6µM*	0.56µM*	4%
CSc1cccc(NC(=O)C2C3C=CC4(O3)C2C(=O)N(CCN2CCOCC2)C4C(=O)NC2CCCCC2)c1 (stereo not drawn)	-19%	2%	8	3%	-1%	-28%
CCn1c(COc2ccc3c(c2)OCO3)nnc1SCC(=O)c1ccccc1	-8%	?	7	13µM*	13%	?
COc1ccc(C)cc1-n1c(=O)c2ccccc2c2ccccc2c1=O	0%	-8%	-8	3%	-24%	10%
O=C(Nc1cc(-c2ccccc2)nn1-c1ccccc1)c1ccccc1F	2%	?	-25	.	.	-10%
Cc1ccc(C)c(CN2CCC(CNC(=O)Nc3ccc(F)c(Cl)c3)CC2)c1	18µM*	?	-8	-5%	23%	26µM*
CC(=O)c1c(C)oc2ccc(NS(=O)(=O)c3ccc(F)cc3C)cc12	-4%	?	1	13µM*	?	7%
COc1ccccc1/C=C/C(=O)c1c2c(c(C)[nH]c1=O)CCCC2	?	?	11	4.5µM*	5.6µM*	?
COc1cc2cc(/C=C/C(=O)c3ccco3)c(Cl)nc2cc1OC	21µM*	?	-17	7.9µM*	?	23µM*
CN(c1ccc(OCC(=O)OCC(=O)Nc2ccc(OC(F)F)cc2)cc1)S(=O)(=O)c1cccs1	-3%	-1%	-7	.	.	7%
Cc1csc(NC(=O)CSC2=NS(=O)(=O)c3ccccc3N2)n1	-1%	?	4	.	.	?
Cc1cccc(-c2nnc(SCC(=O)N3CCCC3)o2)c1	-21%	?	-23	-4%	-29%	16%
CC(C)C(=O)NC(=S)Nc1ccc(S(=O)(=O)N(C)C)cc1	0%	0%	-8	?	?	1%
CCc1ccc(Nc2n[n+](-c3ccccc3)c(-c3ccc(OC)c(Br)c3)s2)cc1	20%	?	-1	1%	27%	-9%
COc1cc(NC(=O)c2cccs2)c(OC)cc1NC(=O)CCC(=O)Nc1ccc(C)cc1	?	2%	13	0%	-22%	21µM*
CC(C)(C)NS(=O)(=O)c1ccc(CCC(=O)Nc2cc(Cl)ccc2Oc2ccccc2)cc1	-4%	?	18	-3%	-4%	-11%
Fc1cccc2sc(Nc3nc4c(F)cccc4s3)nc12	-1%	9%	-14	?	4.5µM*	11%
Cc1cc(OCCCCCn2ccnc2)cc(C)c1Cl	1%	-28%	-30	5%	24%	14%
CCN(CC(=O)NC(C)C)C(=O)[C@@H](NC(=O)c1ccco1)C(C)C	-1%	0%	21	0%	19%	-2%
CCOc1ccc(-c2nnc(SCC(=O)NCc3ccc(C)cc3)nc2-c2ccc(OCC)cc2)cc1	.	-3%	.	.	.	.
SMILES	SW480 rerep	Chronic BCR inh	Giardia killer	Gal4-VP16 FLuc	RORgamma inh	MCF10A rereplic
O=C(O)Cc1ccc(S(=O)(=O)N2CCCC2)s1	-6%	1%	3	.	.	0%
CC(C)NC(=O)c1ccc(C2SCC(=O)N2Cc2ccccc2)cc1 (stereo not drawn)	11%	-1%	12	?	33%	7.3µM*
CCCCOC(=O)N/N=C/C=C/c1ccccc1	-4%	0%	4	?	?	-8%
CCS(=O)(=O)N1Cc2ccccc2CC1C(=O)Nc1ccc(F)c(F)c1 (stereo not drawn)	-14%	?	-21	17%	11%	1%
CCOC(=O)C(=CNc1cc(Cl)c(-c2ccco2)c(Cl)c1)C(=O)OCC	22%	?	37	6%	39%	16µM*
CC(C)(C)NC(=O)Cc1ccc(Cl)c(Cl)c1	-1%	4%	-19	27%	40%	1%
CCN(CC)CCn1c2ccccc2c2nc3ccccc3nc21	?	?	-7	-2%	-9%	?
Clc1ccc(C[n+]2cc(-c3ccccc3)n3c2CCCCC3)c(Cl)c1	0%	?	5	13µM*	?	5%
Cn1c(=O)[nH]c(=O)c2c1nc(Br)n2CCCSc1nc2ccccc2o1	7.3µM*	?	16	2%	17%	13µM*
O=C(Nc1ccc(Cl)cc1)N1CCc2ccccc2C1	-143%	-8%	6	?	0.89µM*	-1%
COc1cccc(/C=N/NC(=S)Nc2cccc(C(=O)O)c2)c1O	9%	?	?	-22%	?	1%
CC(C)c1ccc2c(c1)C1(NN=C(c3ccccc3)S1)C(=O)N2 (stereo not drawn)	8.2µM*	?	-8	5µM*	5.6µM*	1.3µM*
O=C(CNC(=O)C1CCCCC1)OCC(=O)c1ccc(C2CCCCC2)cc1	.	.	-2	.	.	.
CO/N=C/C(=N\Nc1ccccc1)C(=O)c1ccccc1	1%	?	-4	-3%	?	-11%
Cc1ccc(S(=O)(=O)NC2CC(C)(C)NC(C)(C)C2)cc1C	-12%[1.84 µM]	9%	10	0%	-41%	-12%
O=C(COc1ccccc1)Nc1nc2ccccc2[nH]1	-5%	?	-8	.	?	2%
CCOc1ccc(-c2c(C(=O)N/N=C/c3cccs3)nnn2-c2nonc2N)cc1	-2%	3%	16	6.3µM*	2.2µM*	?
Fc1ccccc1N1CCN(C2CCCN(Cc3ccccc3C(F)(F)F)C2)CC1 (stereo not drawn)	4%	-2%	1	-12%	?	?
Cc1ccc2nc(NNC(=O)c3ccc4c(c3)OCCO4)sc2c1	2%	-3%	2	?	4.5µM*	9%
CCn1cc(C(=O)O)c(=O)c2cnc(N3CCN(C(=S)NC(=O)c4ccc(Cl)cc4)CC3)nc21	1%	4%	10	-1%	1µM*	0%
Cc1ccc(C(=O)Nc2nnc(NC(=S)Nc3ccccc3)s2)cc1	-1%	-26%	-5	1.1µM*	0.28µM*	?
Cn1cccc1/C=N/NC(=O)c1cc2ccccc2cc1O	?	?	-19	2µM*	1.4µM*	14%
C/C(=N\NC(=O)c1cccc(S(=O)(=O)Nc2cccc(Cl)c2)c1)c1cccs1	0%	?	5	4µM*	5µM*	?
